Assay results as given in the supplement of paper PMC6522484.
± gives the standard deviation of the averaged measurements.

Tests used:
DLD1 [1] = assay: cell viability (CellTiter-Glo) relative to plate median (fraction of plate median); higher = more viable cells; conditions: 10 µM, treatment time 24 h
How it was run: (§1)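 Colorectal cancer cells expressing a stably transduced lentiviral TCF/Wnt firefly luciferase reporter were treated in 384-well plates with kinase inhibitor library compounds at a final 10 µM for 24 h. Firefly luciferase or CellTiterGlo luminescence was then read on parallel plates. Well signals were normalised to the plate median (webcellHTS2, additive, no log transformation) and averaged over two independent replicates.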

HCT116 [2] = assay: as above; conditions: 10 µM; treatment time 24 h; reporter: TCF4/Wnt
How it was run: as §1

SW480 [3] = assay: as above; conditions: 10 µM; treatment time 24 h; reporter: 7TFP
How it was run: as §1

DLD1 [4] = assay: TCF/Wnt firefly luciferase reporter signal relative to plate median (fraction of plate median); higher = higher Wnt reporter signal; conditions: 10 µM, treatment time 24 h
How it was run: as §1

HCT116 [5] = assay: as above; conditions: 10 µM; treatment time 24 h; reporter: TCF4/Wnt
How it was run: as §1

SW480 [6] = assay: as above; conditions: 10 µM; treatment time 24 h; reporter: 7TFP
How it was run: as §1

Row | Structure (SMILES) | cell viability (DLD1 [1]; reporter: 7TFP) | cell viability (DLD1 [1]; reporter: TCF4/Wnt) | cell viability (HCT116 [2]) | cell viability (SW480 [3]) | TCF/Wnt firefly luciferase reporter signal (DLD1 [4]; reporter: 7TFP) | TCF/Wnt firefly luciferase reporter signal (DLD1 [4]; reporter: TCF4/Wnt) | TCF/Wnt firefly luciferase reporter signal (HCT116 [5]) | TCF/Wnt firefly luciferase reporter signal (SW480 [6])
1 | O=C(Nc1cc(C(F)(F)F)cc(C(F)(F)F)c1)c1cc(Cl)ccc1O | 0.48 ± 0.1 | 0.618 ± 0.011 | 0.303 ± 0.12 | 0.477 ± 0.03 | 0.473 ± 0.11 | 1.47 ± 0.67 | 0.133 ± 0.072 | 0.3675 ± 0.0021
2 | Cc1cccc(-c2[nH]c(C(C)(C)C)nc2-c2ccc3nccnc3c2)n1 | 1.14 ± 0.064 | 1.06 ± 0.14 | 1.17 ± 0.028 | 0.853 ± 0.043 | 1.1 ± 0.042 | 1.03 ± 0.12 | 1.03 ± 0.14 | 0.854 ± 0.17
3 | Cc1cn(-c2cc(NC(=O)c3ccc(C)c(Nc4nccc(-c5cccnc5)n4)c3)cc(C(F)(F)F)c2)cn1 [Nilotinib (AMN-107)] | 0.808 ± 0.028 | 0.935 ± 0.041 | 0.9715 ± 0.005 | 0.973 ± 0.053 | 0.873 ± 0.054 | 0.708 ± 0.12 | 0.894 ± 0.028 | 1.04 ± 0.028
4 | C[S+]([O-])c1ccc(-c2nc(-c3ccc(F)cc3)c(-c3ccncc3)[nH]2)cc1 (stereo not given) | 0.99 ± 0.099 | 1.02 ± 0.028 | 1.11 ± 0.035 | 0.913 ± 0.0099 | 0.82 ± 0.16 | 0.884 ± 0.22 | 1.26 ± 0.38 | 0.935 ± 0.064
5 | Cc1ccc(NC(=O)c2cccc(N(C)C)c2)cc1NC(=O)c1ccc(O)cc1 | 1.11 ± 0.16 | 1.095 ± 0.0071 | 1.23 ± 0.11 | 0.907 ± 0.033 | 1.07 ± 0.092 | 1.12 ± 0.014 | 1.04 ± 0.035 | 0.955 ± 0.092
6 | Cc1nc(NC(=O)N2CCC[C@H]2C(N)=O)sc1-c1ccnc(C(C)(C)C(F)(F)F)c1 | 0.977 ± 0.047 | 0.996 ± 0.034 | 0.938 ± 0.1 | 1.09 ± 0.028 | 0.558 ± 0.062 | 0.711 ± 0.13 | 0.985 ± 0.13 | 0.791 ± 0.024
7 | CCS(=O)(=O)c1cccc(-c2cc(C(=O)NC3CCN(C)CC3)c(C)c3[nH]c4ncc(C)cc4c23)c1 | 1.06 ± 0.071 | 1.1 ± 0.057 | 0.522 ± 0.23 | 0.965 ± 0.026 | 1.25 ± 0.078 | 1.215 ± 0.0071 | 0.565 ± 0.24 | 0.834 ± 0.1
8 | CC[C@H](Nc1ncnc2[nH]cnc12)c1nc2cccc(F)c2c(=O)n1-c1ccccc1 | 1.05 ± 0.14 | 0.999 ± 0.086 | 1.11 ± 0.042 | 0.996 ± 0.02 | 0.977 ± 0.089 | 0.788 ± 0.024 | 0.777 ± 0.3 | 0.751 ± 0.26
9 | COC(=O)Nc1ccc(-c2nc(N3CCOCC3)c3cnn(C4CCN(Cc5cccnc5)CC4)c3n2)cc1 | 0.796 ± 0.069 | 0.872 ± 0.036 | 0.759 ± 0.059 | 1.055 ± 0.0071 | 0.372 ± 0.064 | 0.632 ± 0.04 | 0.595 ± 0.068 | 0.765 ± 0.066
10 | Cc1[nH]c(/C=C2\C(=O)Nc3ccc(S(=O)(=O)Cc4c(Cl)cccc4Cl)cc32)c(C)c1C(=O)N1CCC[C@@H]1CN1CCCC1 | 0.691 ± 0.27 | 0.648 ± 0.43 | 0.826 ± 0.33 | 0.798 ± 0.34 | 0.7 ± 0.36 | 0.868 ± 0.16 | 0.7 ± 0.88 | 1.21 ± 0.028
11 | C[C@@H]1CN(CC(=O)Nc2ccc3c(c2)Cc2cccc(-c4cc(=O)cc(N5CCOCC5)o4)c2S3)C[C@H](C)O1 | 0.7975 ± 0.00071 | 0.878 ± 0.043 | 0.957 ± 0.012 | 0.952 ± 0.058 | 1.3 ± 0.092 | 1.32 ± 0.11 | 1.33 ± 0.66 | 1.23 ± 0.071
12 | NC(=O)Nc1sc(-c2ccc(F)cc2)cc1C(N)=O | 0.951 ± 0.033 | 0.93 ± 0.075 | 1.1 ± 0.085 | 1.1 ± 0.014 | 0.669 ± 0.03 | 1.16 ± 0.18 | 1.39 ± 0.2 | 1.38 ± 0.057
13 | O=C(NC1CCNCC1)c1n[nH]cc1NC(=O)c1c(Cl)cccc1Cl | 1.16 ± 0.33 | 1.16 ± 0.18 | 0.793 ± 0.16 | 1.31 ± 0.17 | 0.517 ± 0.1 | 0.797 ± 0.67 | 0.226 ± 0.018 | 0.798 ± 0.074
14 | COc1cc(N2CCC(N3CCN(C)CC3)CC2)ccc1Nc1ncc(Cl)c(Nc2ccccc2S(=O)(=O)C(C)C)n1 | 0.799 ± 0.069 | 0.884 ± 0.0071 | 0.733 ± 0.057 | 0.923 ± 0.054 | 0.909 ± 0.21 | 1.14 ± 0.035 | 1.2 ± 0.12 | 0.767 ± 0.057
15 | COc1cc2/c(=N/c3ccc(Br)cc3F)nc[nH]c2cc1OCC1CCN(C)CC1 [Vandetanib (Zactima)] | 0.921 ± 0.18 | 1.08 ± 0.057 | 1.14 ± 0.085 | 1.2 ± 0.035 | 0.9625 ± 0.0035 | 0.773 ± 0.093 | 0.916 ± 0.081 | 1.2 ± 0.092
16 | CC1(C)CNc2cc(NC(=O)c3cccnc3NCc3ccncc3)ccc21 [Motesanib Diphosphate] | 1.015 ± 0.0071 | 0.978 ± 0.074 | 1.08 ± 0.021 | 0.8805 ± 0.0021 | 1.14 ± 0.12 | 0.952 ± 0.17 | 1.19 ± 0.19 | 0.971 ± 0.11
17 | C#Cc1cccc(Nc2ncnc3cc(OCCOC)c(OCCO)cc23)c1 | 0.923 ± 0.073 | 0.988 ± 0.045 | 1.22 ± 0.064 | 0.961 ± 0.013 | 0.821 ± 0.11 | 0.819 ± 0.14 | 0.804 ± 0.012 | 1.05 ± 0.098
18 | Cc1cnc(NC(=O)Nc2cc(Br)c(C)cc2OC[C@@H]2CNCCO2)cn1 | 0.833 ± 0.16 | 0.983 ± 0.096 | 0.805 ± 0.16 | 1.02 ± 0.089 | 1.06 ± 0.057 | 1.12 ± 0.028 | 0.894 ± 0.35 | 0.938 ± 0.012
19 | CNC(=O)c1nn(C)c2c1C(C)(C)Cc1cnc(Nc3ccc(N4CCN(C)CC4)cc3)nc1-2 | 1.02 ± 0.2 | 0.941 ± 0.049 | 0.659 ± 0.18 | 1.14 ± 0.099 | 0.274 ± 0.088 | 0.3665 ± 0.0035 | 0.146 ± 0.022 | 0.845 ± 0.096
20 | O=C1NC(=O)/C(=C/c2ccc(-c3ccc(F)cc3O)o2)S1 | 1.09 ± 0.092 | 1.21 ± 0.028 | 1.19 ± 0.092 | 1.04 ± 0.14 | 0.905 ± 0.13 | 1.34 ± 0.47 | 1.7 ± 0.71 | 1.41 ± 0.35
